Source: PubChem (several laboratories)
PrP 5UTR inh – suppresses PrP 5' UTR mRNA reporter expression. 340,000 tested, 0.35% active. cell-based PrP 5' UTR mRNA reporter, plate reader. inhibition, % (no concentration beside the values); in the data active = inhibition above about 52%; also: 0 = median of the neutral control wells
PrPC surface inh – reduces human prion protein on the cell surface; P04156; cell surface PrPC, TR-FRET read-out; inhibition, % at 13.8 µM; 370,000 tested, 0.43% active; in the data active = inhibition above about 24%; also: 0% = median of the test wells and 100% = reference compound wells
Yp Topo-I inh – Y. pestis Topo-I inhibition via cleavage products; Y. pestis Topo-I cleavage product accumulation, plate reader; 360,000 tested, 0.064% active; activity, % at 10 µM; in the data active = activity above about 50%, passing the limit was not always enough
FBA Mtb inh – inhibits M. tuberculosis FBA enzyme; purified M. tuberculosis FBA, fluorescence read-out; inhibition, % at 1 µM; 360,000 tested, 2.3% active; AID 588726; in the data active = inhibition above about 27%;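 also: 0% = vehicle and 100% = reference inhibitor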
Target sequence (P9WQA3 whole entry, looked up): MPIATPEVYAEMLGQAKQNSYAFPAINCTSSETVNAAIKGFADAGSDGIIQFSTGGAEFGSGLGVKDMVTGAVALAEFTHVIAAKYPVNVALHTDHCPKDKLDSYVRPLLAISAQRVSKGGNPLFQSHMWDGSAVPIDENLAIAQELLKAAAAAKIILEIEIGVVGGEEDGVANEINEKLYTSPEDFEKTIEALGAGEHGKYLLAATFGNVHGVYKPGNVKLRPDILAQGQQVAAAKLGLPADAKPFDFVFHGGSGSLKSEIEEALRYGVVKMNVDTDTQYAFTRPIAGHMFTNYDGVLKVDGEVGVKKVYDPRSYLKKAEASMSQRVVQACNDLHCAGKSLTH
GDH-TPI inh – counter-screen for M. tuberculosis FBA inhibitors: GDH-TPI coupled enzymes; inhibition, % at 4.8 µM; AID 588335; 360,000 tested, 1.2% active; GDH-TPI coupled enzyme counterscreen, NADH absorbance; in the data active = inhibition above about 30%;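 also: 0% = DMSO wells and 100% = wells lacking the enzyme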
Mtb hypoxia inh – reduces hypoxia-regulated biosensor signal in M. tuberculosis. M. tuberculosis hypoxia-regulated fluorescent reporter, fluorescence. 300,000 tested, 0.1% active. fluorescence inhibition, % (no concentration beside the values); in the data active = fluorescence inhibition mostly above about 23%, no sharp cut-off; inactive = mostly below about 17%
* marks the source's active call; other numbers are inactive results; / = no result given; + = active, no number. Hits are enriched below; roughly 3.8% of the tested compounds scored in any of these assays.

SMILES	PrP 5UTR inh	PrPC surface inh	Yp Topo-I inh	FBA Mtb inh	GDH-TPI inh	Mtb hypoxia inh
CCOCCCNc1nc2nc3ccc(C)cn3c(=O)c2cc1C(=O)NCC1CCCO1 (stereo not drawn)	-13	-50	2	+	-8	-8
COc1cc(C=C2C(=O)NC(=O)NC2=O)ccc1O	-7	6	2	1	32*	/
Cc1nnc(SCC(=O)N2c3ccccc3C(C)(c3ccccc3)CC2(C)C)s1 (stereo not drawn)	1	11	59*	-2	-5	8
CCCCn1c(N)c(N(CC(C)C)C(=O)COC(=O)c2ccccc2NCCO)c(=O)[nH]c1=O	-11	1	5	125*	3	-2
N/C(=N\N=C\c1ccco1)SC1CC(=O)N(c2ccc(C(=O)O)cc2)C1=O (stereo not drawn)	-19	-1	-3	-7	45*	/
N#Cc1c(-c2ccccc2)[nH]c(=O)[nH]c1=O	5	-6	8	0	5	-3
COc1ccccc1Oc1c(C)oc2c(CN3CCOCC3)c(O)ccc2c1=O	-14	3	-7	181*	21	0
CCCNC(=O)c1ccc2c(=O)c(O)c(-c3ccc(F)cc3)[nH]c2c1	-4	/	-3	1	5	9
CCN(CC)S(=O)(=O)c1ccc(C(=O)Nc2nnc(NC(=S)Nc3ccccc3)s2)cc1	-23	0	12	0	41*	4
CC(C)(C)OC(=O)c1c(N)n(Cc2ccco2)c2nc3ccccc3nc12	-29	-14	2	114*	16	1
O=C1c2ccccc2C(=Cc2ccc3[nH]ccc3c2)N1c1ccccc1	/	/	/	/	/	6
Cn1c(-c2cc3ccccc3oc2=O)nc2ccccc21	-93	-14	-7	1	17	-4
O=C(N/N=C/c1ccncc1)c1cc2c(ccc3ccccc32)o1	-58	-9	19	3	47*	/
Cc1ccccc1N1CCN(S(=O)(=O)c2nnc(NC(=O)c3ccco3)s2)CC1	-9	8	-4	2	35*	3
COc1cccc(/C=N/NC(=O)c2cc3c(OC)ccc(OC)c3[nH]2)c1O	21	6	-9	2	31	/
N#Cc1c(NC(=O)c2cc(C3CC3)on2)sc2c1CCC2	-18	-1	-6	1	34*	-3
O=C(O)CCNC(=O)/C(=C\C=C\c1ccccc1)NC(=O)c1ccccc1	-3	-9	7	5	53*	1
COc1cc(C=Nn2c(COc3ccccc3)n[nH]c2=S)cc(OC)c1OC(C)=O	/	/	/	/	/	-9
CCOC(=O)CNC(=O)c1ccccc1	13	-5	-10	-2	5	13
C#CCOCCOCCOCCNc1nc(N2CCN(C(=O)C(CCC(=O)O)n3cc(C(N)CCCCN)nn3)CC2)nc(N2CCN(C(=O)C(CC(N)=O)n3cc(C(N)C(C)CC)nn3)CC2)n1 (stereo not drawn)	/	/	/	/	/	11
C#Cc1ccc(C2C=C(C(=O)N3CCN(Cc4ccccc4)CC3)OC(OCc3ccc(CO)cc3)C2)cc1 (stereo not drawn)	/	/	/	/	/	7
CC1CN(C(C)CO)C(=O)c2cccc(NS(=O)(=O)c3cn(C)cn3)c2OC1CN(C)S(C)(=O)=O (stereo not drawn)	/	/	/	/	/	6
COC(=O)c1cc2c(C)nn(-c3ccccc3)c2s1	-31	2	-2	35*	-5	/
N#Cc1cnc(Nc2nc3ccccc3o2)nc1-c1ccccc1	-28	-3	4	-5	33*	/
CCN1C(=O)SC(=Cc2ccc(Oc3ccc([N+](=O)[O-])cn3)c(OC)c2)C1=O	/	/	/	/	/	-6
SMILES	PrP 5UTR inh	PrPC surface inh	Yp Topo-I inh	FBA Mtb inh	GDH-TPI inh	Mtb hypoxia inh
CC(=O)N(C)c1ccc(NC(=S)NC(=O)/C=C/c2ccco2)cc1	-1	-20	14	-7	40*	10
CC(=NNC(=O)c1ccc(CN(C)S(=O)(=O)c2ccc(C)cc2)cc1)c1ccc(OC(F)F)cc1	/	/	/	/	/	2
COc1cc2c(Cc3ccccc3)cncc2cc1O	-44	-1	5	3	-3	-4
CCn1c(SCC(=O)Nc2oc(-c3ccccc3)c(-c3ccccc3)c2C#N)nnc1-c1ccncc1	-13	-1	5	0	32*	/
O=C(C1=CC(c2ccc(C(F)(F)F)cc2)CC(OCc2ccc(CO)cc2)O1)N1CCOCC1 (stereo not drawn)	/	/	/	/	/	-8
COc1ccc(NC2CCCN(Cc3cccc4cnccc34)C2)cc1 (stereo not drawn)	-10	-5	-7	2	15	-1
CCOC(=O)c1c(N)n(-c2ccc(N)cc2)c2nc3ccccc3nc12	-3	-7	-3	3	25	-10
Cc1cc2c(cc1S(=O)(=O)N(C)Cc1ccccc1)OCC(=O)N2	-35	-7	3	1	4	8
CC(=NNC(=O)c1c(Br)c(C)nn1C)c1cccc(NC(=O)c2ccccc2C)c1	/	/	/	/	/	2
C=C(C)COc1ccc2c(C)c(CC(=O)N3C[C@H]4C[C@@H](C3)c3cccc(=O)n3C4)c(=O)oc2c1C	-11	3	13	124*	12	/
CCn1ncc(C2CC3CN(Cc4cccc(Cl)c4)C(=O)[C@]34CCCN24)c1C (stereo partly drawn)	/	/	/	/	/	9
CC=CC(=O)Nc1cccc(C2=NOC3(C2)CC(C(N)=O)N(C(=O)C(C)=CC)C3)c1 (stereo not drawn)	/	/	/	/	/	6
O=C(N/N=C/c1cc([N+](=O)[O-])cc([N+](=O)[O-])c1O)/C(=C\c1cccs1)NC(=O)c1ccccc1	-22	-15	6	-6	37*	/
CCC1S/C(=N/N=Cc2ccco2)NC1=O (stereo not drawn)	/	/	/	/	/	-5
Cc1nc(N(C)C)c2sc(=S)n(C)c2n1	-22	-5	6	1	31*	/
CCOC(=O)C1=CCC(c2cc3cc(OC)ccc3n2C)N(S(=O)(=O)c2ccc(C)cc2)C1C(=O)OCC (stereo not drawn)	/	/	/	/	/	11
O=C(N/N=C/c1cccn1-c1ccc([N+](=O)[O-])cc1)c1cccnc1	-25	-12	-11	-8	53*	/
COc1ccc2c(Cn3cnc4cc([N+](=O)[O-])ccc4c3=O)cc(=O)oc2c1	-16	/	2	5	31*	-5
Cc1cccc(NC(=S)NN=Cc2c[nH]c3ccccc23)c1	/	/	/	/	/	2
COc1ccc2ccc(OC)c(/C=N/NC(=O)c3cc4ccccc4o3)c2c1	/	14	-9	4	32*	/
CCNC(=S)N/N=C/c1ccc(OCc2ccc(C(=O)OC)cc2)cc1	2	8	-1	2	33*	/
COCCn1c(-c2ccc(NC(C)=O)cc2)nc2c1c(=O)[nH]c(=O)n2CC(C)C	-14	2	1	126*	1	20
Cc1nc2ccccc2c(=O)n1N=Cc1ccco1	/	/	/	/	/	-10
COCC(=O)N/N=C(\C)CC(=O)Nc1ccccc1C(N)=O	-5	6	7	55*	8	/
COc1cc(/C=C2\NC(=O)NC2=O)cc(Br)c1OC	-10	-23	1	-2	32*	13
COCCCNC(=O)Cc1c(C)c2cc3c(cc2oc1=O)OC(C)(C)CC3	-12	1	-2	192*	11	-8
CC(NC(=O)c1ccc(=O)oc1)c1ccccc1 (stereo not drawn)	-5	5	2	0	59*	-8
Cc1ccc(NCC(=O)N/N=C/c2cccn2C)cc1	-15	2	-8	0	35*	/
CC(C)(C)C(=O)N1N=C(c2ccc(NS(C)(=O)=O)cc2)CC1c1cccs1 (stereo not drawn)	-33	5	-4	112*	18	-1
O=C1Nc2ccccc2/C1=C/c1cnc[nH]1	10	-17	2	-6	31*	-2
